Measured values published in PubChem BioAssay AID1446 (The Scripps Research Institute Molecular Screening Center, 2008).
Hit rate of the full screen: of about 220,000 compounds, about 2,400 (1.1%) were called active. The list comes from a sample in which actives are over-represented; it also holds similar structures and randomly drawn compounds. Unmarked numbers belong to inactive results.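 The calls were made as follows: active = inhibition above the campaign mean plus 3 SD over all tested compounds (cut at about 24% in these data); inactive = the rest.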

Experiment: viability loss in Ba/F3 EpoR-JAK2V617F cells – cell-based, luminescence, JAK2V617F inhibitor project, primary screen (AID 1446);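 also: cytokine-independent growth of Ba/F3 cells driven by EpoR plus mutant JAK2; 0% = DMSO-treated cells and 100% = JAK inhibitor I control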
Details: ATP luminescence, at 5.6 µM, active compounds read high

Compound	inhibition
COc1ccc(NC(=O)Nc2ccc3nc(C)c(C)nc3c2)cc1	-2.47%
CCC1CCCCN1CCCNC(=O)C1CCC(Cn2c(=O)[nH]c3ccccc3c2=O)CC1 (configuration not stated)	2.93%
O=[N+]([O-])C(=c1ccc2c(c1)N1C3=C(CCCC3)CC3CCCCC31N=2)[N+](=O)[O-] (configuration not stated)	-3.46%
COc1ccc(OC(C)C(=O)NCCc2nc3ccccc3[nH]2)cc1 (configuration not stated)	-2.24%
Cc1c(/C=N\NC(=O)c2cc3ccccc3o2)c2ccccc2n1C	34.8% (active)
Cc1ccc(-c2cnc(NC(=O)CCC(=O)N(C)Cc3ccccc3)n2C)cc1	40.1% (active)
COc1ccc(C)cc1Nc1nc(-c2c(C)[nH]c3ccccc23)cs1	-2.69%
C/[N+]([O-])=C\c1ccc([N+](=O)[O-])o1	-0.25%
Cc1ccc(NC(=O)CN(C)CC(=O)Nc2cccc(F)c2)cc1[N+](=O)[O-]	32.7% (active)
Cc1ccc2c(c1)C1CN(C)CCC1N2S(=O)(=O)c1ccc(Oc2ccc([N+](=O)[O-])cc2)cc1 (configuration not stated)	-5.1%
CCOC(=O)C1CCN(c2ncnc3c2oc2ccc(Br)cc23)CC1	0.71%
CC(=O)N1CCN(S(=O)(=O)c2c(F)cc(F)c(Cl)c2F)CC1	-1.72%
CC1=NNC(=O)C1CCC(=O)N/N=C(\C)c1ccc(Cl)cc1 (configuration not stated)	-7.29%
COCCCNC(=O)/C=C/c1ccc(OCc2c(F)cccc2Cl)cc1	-4.39%
CC(C)CNC(=O)COC(=O)/C=C/c1ccco1	-3.59%
COc1ccc(CN(C)C(C)C(=O)NC2CCCc3ccccc32)cc1 (configuration not stated)	3.02%
O=c1oc2ccccc2cc1-c1csc(Nc2ccc(O)cc2)n1	70.4% (active)
COc1ccc(Nc2cc(Cl)ccc2C(=O)O)cn1	-1.48%
O=S1(=O)CCC(NC(=S)SCc2ccccc2Br)C1 (configuration not stated)	-4.11%
Cc1cccc(NC(=S)NC(=O)c2ccc(Br)o2)c1	1.21%
CC(=O)Nc1ccc(C(=O)/C=C/c2ccc[nH]2)cc1	0.42%
N/C(=N\OC(=O)Nc1ccccc1)c1ccno1	4.88%
C[n+]1ccc(/C=C/c2c[nH]c3ccccc23)cc1	88.5% (active)
COc1ccc(F)cc1C(=O)C1CCCN(C(=O)CCc2ccccn2)C1 (configuration not stated)	0.16%
C=CCSc1nnc(NC(=O)c2ccc(NC(C)=O)cc2)s1	-0.62%

Compound	inhibition
O=C1CC(c2c(F)cccc2Cl)C(n2cncn2)C(O)=C1C1NCCc2ccccc21 (configuration not stated)	-3.23%
COc1ccc(Cn2c(-c3ccc(Cl)cc3)c[n+]3ccccc23)cc1	88.9% (active)
C/C(=N\NC(=O)OC(C)(C)C)c1ccc[nH]1	1.03%
O=C(Nc1nc2ccc([N+](=O)[O-])cc2s1)c1ccncc1	-1.41%
CCCc1nc2ccccc2c(=O)n1/N=C/c1ccc(O)c(O)c1	26.5% (active)
Cn1c(=O)c2c(nc(NCCc3ccccc3)n2Cc2ccccc2)n(C)c1=O	1.54%
O=[N+]([O-])c1ccc2nc(-c3ccccn3)[nH]c2c1	2.31%
CCN1CCN(CCNC(=O)c2ccc(/C=C3/Sc4ccccc4N(Cc4cccc(C)c4)C3=O)cc2)CC1	4.4%
O=C(NC1CCCCC1)c1cc(C2CC2)on1	-4.7%
CCCCCN(C(=O)NC(=O)Nc1cccc(C)c1C)S(C)(=O)=O	1.95%
CCOc1ccc(S(=O)(=O)Nc2ccc(S(=O)(=O)Nc3cc(OC)ccc3OC)cc2)cc1	3.6%
Cc1ccc(OCC(=O)N/N=C\c2ccco2)c(C)c1	-7.98%
Cc1nc(C(=O)N2CCCC(C(=O)c3ccc(Cl)cc3)C2)cs1 (configuration not stated)	-2.53%
COc1ccc(C(=O)Nc2ccc(N3CCC(C)CC3)cc2)cc1Br	1.71%
C[C@@H]1C[C@@H]2O[C@H]2/C=C\C=C\C(=O)Cc2c(Cl)c(O)cc(O)c2C(=O)O1	96.8% (active)
COc1cc(/C=C2/C(=O)ON=C2C)ccc1OCc1ccccc1F	-2.39%
CCOC(=O)c1ccc(NC(=O)CSc2ncccn2)cc1	-1.61%
COc1cc2c(cc1/C=C1/NC(=O)N(c3ccccc3)C1=O)OCO2	0.39%
COc1ccccc1C1C2=C(COC2=O)Nc2cc3c(cc21)OCO3 (configuration not stated)	85.5% (active)
CN(Cc1nc2ccc(F)cc2[nH]1)Cc1nc(CC2CC2)no1	-1.61%
COc1ccc(Cc2nnc(N/N=C/c3ccccc3O)[nH]c2=O)cc1OC	24.2% (active)
CCOC(=O)NC(=O)/C(C#N)=C\c1ccccc1	1.65%
Fc1ccc2[nH]c3c(N4CCN(Cc5ccc6c(c5)OCO6)CC4)ncnc3c2c1	37.1% (active)
COc1cc(C=O)ccc1Oc1nnnn1-c1ccccc1	1.87%
COc1ccc(Nc2cc(=O)oc3ccccc23)cc1	55.1% (active)

Compound	inhibition
Clc1ccc(C[n+]2cc(-c3ccccc3)n3c2CCC3)cc1	70.5% (active)
CC(C)CN1CCNC(=O)C1CC(=O)N(C)CC1CCOCC1 (configuration not stated)	-1.14%
O=C(N/N=C/c1coc2ccccc2c1=O)c1cc2ccccc2o1	2.09%
COc1ccc(C2CC(=O)Nc3cc(C)c(C)cc32)c(OC)c1OC (configuration not stated)	0.14%
CN(CC(=O)Nc1cccc(F)c1)CC(=O)Nc1cccc([N+](=O)[O-])c1	1.69%
CCN(CC)S(=O)(=O)c1ccc(N(C)Cc2cccc(OC)c2OC)nc1	1.34%
Cn1c(SCC(=O)N/N=C/c2ccc(O)c(O)c2)nc2ccccc21	0.9%
COc1ccc(C(=O)NN(C)c2nc(-c3ccccc3)cc(C)c2S(C)(=O)=O)cc1	2.15%
COCCOC(=O)C1=C(C)NC(=O)CC1c1cc2c(cc1Br)OCO2 (configuration not stated)	1.76%
CSc1nnc(-c2ccc(C(F)(F)F)cn2)o1	-4.69%
COc1ccc(OCCC(=O)c2ccc(OC)cc2)cc1	-0.79%
Cc1ccccc1NC(=O)CN1C(=O)N/C(=C\c2cccn2-c2cccc(C(=O)O)c2)C1=O	0.8%
CC(C)C(=O)Nc1oc(-c2ccccc2)cc1C#N	0.17%
Cc1cc(C)c(NC(=S)N2CCCC2C(=O)O)c(C)c1 (configuration not stated)	-0.43%
CCN(CC)c1ccc(NC(=O)c2ccc(Cl)nc2)cc1	81.4% (active)
CC(=O)Nc1ccc(/C(C)=N/NC(=O)CN(c2ccccc2Br)S(C)(=O)=O)cc1	-0.87%
C/C(=N\NC(=O)COc1c(C)cccc1C)c1cccs1	1.35%
CC(=O)c1sc(NC(=O)c2cccc3ccccc23)nc1C	-0.63%
COc1ccc(-c2csc(Nc3ccccn3)n2)cc1	-3.7%
c1ccc(Cc2cc[n+](Cc3ccccc3)cc2)cc1	52.6% (active)
Cc1cc(C)cc(OCC(=O)Nc2ccc(S(=O)(=O)Nc3ccccn3)cc2)c1	-4.41%
CCc1cc(C(=O)c2ccc(OC)cc2)c(NC(=O)CN2CCN(C)CC2)s1	-1.89%
Cc1[nH]n(C)c(=O)c1N=Nc1ccc(S(C)(=O)=O)cc1	1.06%
CCOC(=O)c1cnc(Nc2nc3ccccc3o2)nc1CSC(=S)N1CCCCC1	-2.9%
Cc1ccc(NC(=O)C(=O)NCc2ccco2)c(C)c1	-1.41%

Compound	inhibition
CCOP(=O)(OCC)C(Nc1cccc(C)c1)c1ccc(F)cc1 (configuration not stated)	-3.26%
Nc1nnc(SCC(=O)OCc2ccc(Cl)c(Cl)c2)s1	1.09%
COc1ccc(-c2cc(C(F)(F)F)nc(SCC(=O)Nc3ccc4c(c3)OCO4)n2)cc1OC	2.59%
COc1ccccc1Nc1nc(N)nc(CSC(=S)N2CCOCC2)n1	0.7%
O=C(Nc1cccc([N+](=O)[O-])c1)Nc1ccc(Cl)cn1	-2.62%
Cc1cc(C)nc(NS(=O)(=O)c2ccc(N/C=C\C(=O)c3cccs3)cc2)n1	2.57%
Cc1ccc(S(=O)(=O)N(C)c2ccc(OCC(=O)NC3=NCCS3)cc2)cc1	4.42%
Cc1ccc(S(=O)(=O)NCCC(c2ccccc2)c2ccccc2)cc1C(=O)O	0.73%
c1ccc2c(c1)CSc1sccc1C2=C1CCNCC1	45.9% (active)
CC(C)(C)C(=O)OCc1nc(-c2ccc(O)c(O)c2)cs1	83.4% (active)
CC(C)(C)c1ccc(CCC2OCC(CN3CCOCC3)O2)cc1 (configuration not stated)	0.42%
O=C(Nc1ccccc1-c1ccccc1)c1cccs1	6.54%
Cc1ccc(Nc2c3c(nc4ccccc24)CCC3)cc1	4.72%
Cc1ccc2sc(NNC(=O)c3ccc4c(c3)OCCO4)nc2c1C	-3.73%
CC(C)OCCCNc1ncnc2c1[nH]c1ccc(F)cc12	64.7% (active)
CCCCC1S/C(=N/N=C/c2cccs2)NC1=O (configuration not stated)	1.12%
Cc1onc(-c2ccc(Cl)cc2)c1-c1ccnn1S(=O)(=O)c1ccc(Cl)cc1	-1.9%
Oc1ccc2ccccc2c1C=Nc1ccccc1	0.08%
O=C1N/C(=C/c2cccn2-c2ccccc2)C(=O)N1c1cccc(Cl)c1	51.8% (active)
COc1ccc2c(c1OC)C(=O)OC2c1c(O)nc(SC)n(-c2ccccc2)c1=O (configuration not stated)	-4.02%
Cn1cnc(C(F)(F)F)c1-c1ccc([N+](=O)[O-])cc1	-0.95%
Cc1n[nH]c(=O)n1-c1ccc(C(C)C)cc1	0.05%
